TSHR agonist: qHTS Assay for Agonists of the Thyroid Stimulating Hormone Receptor | HEK293-CNG-TSHR cells (CNG channel as cAMP sensor), membrane potential dye, cAMP | Potency, µM (series often up to 57.1 µM), for the others: at the top dose activation, usual class: activators | 73,000 tested, 0.48% active; active means well fitted activation curve with a large enough effect in the main read-out, with a control signal flat, not every such curve was filed as active; inconclusive means small, poorly fitted or top-dose-only effect, or a change in a side signal; inactive means no such curve, though single readings can be large or run the other way; % of control where 0% means no effect;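 further: the control signal comes from parental cells without the receptor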
Target sequence (P16473 whole entry, looked up): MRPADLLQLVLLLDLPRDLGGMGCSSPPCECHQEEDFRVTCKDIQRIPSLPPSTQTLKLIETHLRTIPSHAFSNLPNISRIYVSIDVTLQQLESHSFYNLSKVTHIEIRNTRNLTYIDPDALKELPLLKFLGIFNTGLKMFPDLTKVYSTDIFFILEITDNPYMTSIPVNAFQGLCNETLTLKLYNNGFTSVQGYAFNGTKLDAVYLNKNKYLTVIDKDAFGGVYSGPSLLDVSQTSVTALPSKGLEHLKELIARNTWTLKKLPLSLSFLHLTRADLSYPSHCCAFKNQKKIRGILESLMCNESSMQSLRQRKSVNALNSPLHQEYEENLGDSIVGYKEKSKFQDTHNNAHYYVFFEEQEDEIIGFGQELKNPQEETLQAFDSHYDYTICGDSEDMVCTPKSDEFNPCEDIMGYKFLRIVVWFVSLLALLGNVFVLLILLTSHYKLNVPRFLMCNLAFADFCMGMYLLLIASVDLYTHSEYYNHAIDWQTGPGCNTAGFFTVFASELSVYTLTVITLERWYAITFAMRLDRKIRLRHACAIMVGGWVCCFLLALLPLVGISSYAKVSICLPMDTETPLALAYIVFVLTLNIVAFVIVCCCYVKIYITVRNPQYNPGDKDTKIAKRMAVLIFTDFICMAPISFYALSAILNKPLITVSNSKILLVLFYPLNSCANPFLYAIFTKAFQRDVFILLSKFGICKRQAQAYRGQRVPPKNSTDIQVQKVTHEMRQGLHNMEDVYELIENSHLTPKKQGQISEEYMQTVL
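HEK 293 cells stably expressing TSHR and a cAMP-gated CNG channel; parental CNG-only cells as counterscreen. Cells preloaded 60 min with membrane potential dye plus 100 uM RO 20-1724, then compound 30 min; fluorescence read at 590 nm.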
PK Bst: Pyruvate Kinase. purified pyruvate kinase, luminescence ATP production; ribose 5-phosphate activator present at AC10. Potency, µM. 51,000 tested, 1.2% active. AID 361, 2006; in the data active means potency below about 11 µM; inconclusive means mostly about 12 µM to 25 µM;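 the screen sought inhibitors and activators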;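 further: scaled between full activation by ribose 5 phosphate and full inhibition by luteolin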
HEK293 cAMP cs: qHTS Assay for Agonists of the Thyroid Stimulating Hormone Receptor: Activators of Intracellular cAMP Concentrations in Parental HEK 293; Potency, µM (top dose mostly 57.1 µM), for inactives: at the highest dose activation, most hits filed as activators; parental HEK293 CNG cAMP sensor, membrane potential fluorescence; AID 938, 2007; 73,000 tested, 2.5% active; further: % of control where 0% means no effect; nearly all actives have a fitted effect of over 55% in size
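Parental HEK 293 cells stably expressing a cAMP-gated CNG channel were loaded with membrane potential dye containing 100 uM RO 20-1724 for 60 min. Compound added for 30 min; depolarization read as fluorescence intensity at 590 nm.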
Luciferase inh: qHTS Assay for Inhibitors of Firefly Luciferase; 72,000 tested, 2.2% active; AID 411, 2009; Potency, µM (top dose mostly 57.1 µM), without a hit: at the highest dose activity change, negative = inhibition, hits mostly inhibitors; purified firefly luciferase, luminescence, 8 min; further: on the % scale 0 is the no-effect control and ±100 the full control effect; nearly all actives have a fitted effect of over 40% in size
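Here, luciferase activity is measured as luminescence following an 8 min room-temperature reaction at 10 uM ATP, pH 7.2. Every library sample is titrated.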
* marks the source's active call; other numbers are inactive results; i = inactive; ? = inconclusive; . = not tested or not shown; ! = not active in a repeat; [ ] = another dose, or the depositor's remark. Compounds with a hit are over-represented: about 5.2% of the library has one in this group of screens. Unless noted, the call rests on the fitted dose curve; in most records, active means well fitted curve in the direction sought with a large enough effect; inconclusive means small, poorly fitted or top-dose-only effect, or another doubt; inactive means no such curve, though single readings can be large; an effect the other way counts as inactive or inconclusive. Potency means the concentration at half of the fitted maximal effect.

SMILES	TSHR agonist	PK Bst	HEK293 cAMP cs	Luciferase inh
Cc1cnc(CNc2nc(-c3ccc(N(C)C)cc3)nc3ccccc23)cn1	?	.	-58.0%	0.794µM*
Cn1c(=O)oc2cc(S(=O)(=O)NCc3ccco3)ccc21	-0.2%	.	15.2%	1.3%
Nc1nc(-c2ccccc2)cc(C(F)(F)F)n1	-1.1%	.	19.7%	-1.1%
CC(=O)C1=C(O)C=C(c2ccco2)CC1c1ccco1 (stereo unspecified)	?	>57	15.8µM*	0.6%
O=C(NCc1cccs1)c1cc2c(s1)-c1ccccc1OC2	.	.	29.6%	-22.9%
CC(=O)Nc1cccc(-c2nc3ccc(NC(C)=O)cc3[nH]2)c1	-4.8%	i	3.5%	15.8µM*
CC1CCCCC1NC(=O)Cn1nnc(-c2ccc(Cl)cc2)n1 (stereo unspecified)	?	>57	?	-0.9%
CCOC(=O)c1c(NC(=O)c2ccoc2C)sc2c1CCC2	?	>57	?	3.9%
CC(=O)Nc1nc2ncc(C=O)nc2c(=O)[nH]1	12.4%[11.4 µM]	.	7.9%[11.4 µM]	-0.5%[11.4 µM]
O=c1cnc2cnc(Oc3ccccc3)nc2n1CCc1ccccc1	?	.	1.58µM*	0.7%[11.4 µM]
N=c1nc(N)nc2n1NC(c1ccc(F)cc1)=CS2	-8.0%	3.61*	-11.2%	-26.4%
Nc1nnc(CCCCc2cccs2)o1	?	.	0.501µM*	.
O=C(c1cc(-c2ccncc2)nc2ccccc12)N1CCN(c2ccccn2)CC1	18.5%	>57	23.7%	-13.5%
COc1ccc(C2=NOC(C(=O)N3CCCc4ccccc43)C2)cc1 (stereo unspecified)	8.2%	.	29.0%	15.8µM*
Cc1c(C(=O)OCCOc2ccccc2)[nH]c2c1C(=O)CCC2	?	?	?	10µM*
C=CCNc1ncnc2c1[nH]c1ccc(C)cc12	16.9%	?	17.5%	10µM*
O=S(=O)(Nc1ccccn1)c1ccc(C2CCCCC2)cc1	13.4%	>57	16.7%	0.3%
CCc1cc2ccccc2nc1SCC(=O)Nc1cc(C)on1	?	>57	25.1µM*	0.2%
C(=C\c1ccco1)/C=N/n1cnnc1	-0.5%	>57	12.2%	0.6%
CCn1cnc2cc(NCc3ccncc3)ccc21	2.3%	>57	-4.4%	-2.7%
COc1ccccc1Cn1cnc2cccnc21	3.9%	>57	6.2%	1.3%
CCCCNc1nc(C)nc2c1nc(-c1ccccc1)n2CC(C)(C)CN(C)C	?	.	31.6µM*	.
O=C(OCc1c(Cl)cccc1Cl)c1ccccn1	?	3.81*	?	-0.1%
Cc1cccc(OCc2nc(-c3nonc3N)no2)c1C	?	>57	?	-2.2%
COc1ccc(-c2nnc(N)s2)cc1	-14.4%	.	5.0%	?
SMILES	TSHR agonist	PK Bst	HEK293 cAMP cs	Luciferase inh
CCC1CCc2c(sc(NC(=O)c3ccoc3C)c2C(N)=O)C1 (stereo unspecified)	-3.0%	.	-11.5%	12.6µM*
O=C(O)c1ccc(C2SCC(=O)N2Cc2ccccc2)cc1 (stereo unspecified)	0.7%	>57	1.7%	-0.4%
CCN(CC)c1ccc2cc(-c3nc4ccccc4n3C)c(=O)oc2c1	?	.	?	-26.9%
CCOC(=O)N1CCC(NC(=O)CCN2C(=O)COc3ccccc32)CC1	-4.8%	>57	-4.4%	2.2%
Cn1c(=O)c(-c2cc(F)cc(F)c2)nc2cncnc21	.	.	15.3%	2.3%[11.4 µM]
O=C(OCC(=O)c1ccccc1Br)c1ccccn1	-0.1%	.	-7.4%	12.6µM*
COC(=O)[C@@H]1CC[C@H](C)[C@@H](c2ccc(C)cc2)N1C(=O)c1ccc(/C=N\O[C@@H]2O[C@H](COC(C)=O)[C@H](OC(C)=O)[C@H](OC(C)=O)[C@H]2OC(C)=O)cc1	2.4%[11.4 µM]	.	25.4%[11.4 µM]	-0.4%[11.4 µM]
COc1ccccc1NC(=O)CSc1nnc(-c2ccco2)n1Cc1ccco1	?	.	?	25.1µM*
CCN1C=CC(=C2C(=O)c3ccccc3C2=O)C=C1	9.7%	.	2.7%	0.316µM*
CCOC(=O)c1c(C)oc2cc(Br)c(O)c(Br)c12	25.1µM*	.	11.0%	-0.3%
Cc1noc(C)c1CSc1ncnc2sc3c(c12)CCC3	2.0%	>57	26.7%	1.6%
COc1cccc(C2=CC(c3ccc(OC)c(OC)c3OC)n3nnnc3N2)c1 (stereo unspecified)	.	i	3.1%	-1.7%
O=c1c(-c2ccccc2)nc2cncnc2n1-c1ccccc1	9.4%	.	26.0%	-0.5%[11.4 µM]
CCC(C)(C)n1nnnc1C(c1ccc(C)cc1)N1CCCC1 (stereo unspecified)	?	>57	25.1µM*	4.7%
CCc1ccc2oc(-c3cc(N)ccc3O)nc2c1	-22.0%	1.24*	-11.3%	1µM*
Cc1nc(CC(=O)c2c(C)cc(O)cc2O)cs1	17.1%	.	24.7%	-0.7%
Cc1ccc(C2C(C(=O)c3cc4ccccc4o3)=C(O)C(=O)N2CCN2CCOCC2)o1 (stereo unspecified)	?	>57	?	-3.2%
CCn1ncc(Br)c1C(=O)Nc1cc(C(=O)OC)ccc1C(=O)OC	?	>57	12.6µM*	1.6%
COc1ccc(OCCCC(=O)N2CCCc3ccccc32)cc1	?	>57	15.8µM*	1.4%
Cc1ccc(C)c(-c2nc3cc(N)ccc3o2)c1	-4.4%	.	-6.9%	-8.3%
COC(=O)CSc1ncccc1-c1nc2ccccc2[nH]1	1.2%	.	4.3%	?
CC(C)(C)c1ccc(-c2cc(N)n[nH]2)cc1	3.6%	.	5.0%	12.6µM*
CCOC(=O)c1ccc(NC(=O)c2cc3ccccc3o2)cc1	?	.	25.1µM*	?
c1ccc2occc2c1	4.5%	.	-7.7%	.
COc1ccc2[nH]c(C)c(CN3CCCC(C)C3)c(=O)c2c1 (stereo unspecified)	12.9%	>57	0.6%	-0.3%
SMILES	TSHR agonist	PK Bst	HEK293 cAMP cs	Luciferase inh
Cc1cccc([C@@H]2CN(C)CCc3c2cc(O)c(O)c3Cl)c1	?	.	25.1µM*	-1.1%
CCOC(=O)C1CCCN(C(=O)C2CC(=O)N(c3ccc(C)cc3)C2)C1 (stereo unspecified)	-4.3%	>57	8.1%	1.8%
CCOC(=O)C(NC(=O)c1ccc(OC)cc1)(OCC1(CC)COC1)C(F)(F)F (stereo unspecified)	7.94µM*	>57	21.9%	3.4%
CNc1ccnc(-c2ccccc2OC)n1	8.0%	.	10.8%	-13.2%[2.29 µM]
CCOC(=O)c1ccc2nc(NC(=O)c3ccco3)sc2c1	-7.7%	i	-9.6%	15.8µM*
O=C(CCN1C(=O)C2CC=CCC2C1=O)N1CCN(c2ccccn2)CC1 (stereo unspecified)	3.5%	>57	0.3%	1.6%
COc1ccc(NC(=O)Cn2nnc(-c3ccccc3NC(=O)c3cccs3)n2)cc1	25.1µM*	>57	2.2%	-32.5%
COc1cccc(NC(=O)/C=C\c2ccc(Cl)cc2)c1	?	.	31.6µM*	0.2%
c1ccc(CN2CCN(c3nc(-c4ccccc4)nc(-n4ccnc4)n3)CC2)cc1	?	4.36*	?	1.8%
CCOC(=O)N1CCN(C(=O)c2cnn3c(C(F)F)cc(-c4ccc(C)cc4)nc23)CC1	?	>57	?	-0.9%
Cc1sc(NC(=O)CSc2nnc(COc3ccccc3)n2C)c(C#N)c1C	?	>57	6.31µM*	7.1%

Bioassay records deposited in PubChem BioAssay by National Center for Advancing Translational Sciences (NCATS).
